# This is part of a sample that, as a whole, favours compounds with a hit. Of some 83,000 tested, about 20% had one in any assay.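 Results are percent growth after 48 hours of single-concentration exposure. 100 means growth as in untreated cells, lower positive values show inhibition; negative values down to -100 show cell death.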 A number with no mark means an inactive call. Active and inactive are the calls of the source. How the source made its calls: active means growth percent below 10; inactive means the rest.
# How the values were obtained:
# Assay in all cases: NCI-60 one-dose screen, 48 h (100 = growth as untreated, 0 = no growth, -100 = all killed)
# Conditions in all cases: 10 µM unless noted
# [1] = tested on: NCI-H23 lung
# [2] = tested on: NCI-H226 lung
# [3] = tested on: NCI-H322M lung
# [4] = tested on: HOP-62 NSCLC
# [5] = tested on: HOP-92 NSCLC
# [6] = tested on: NCI-H522 lung
# [7] = tested on: A549/ATCC NSCLC
# [8] = tested on: 786-0 renal
# [9] = tested on: COLO 205 colon
# [10] = tested on: DU-145 prostate
# [11] = tested on: K-562 leukemia
# [12] = tested on: MALME-3M melanoma
# [13] = tested on: MDA-MB-231 breast
# [14] = tested on: RXF 393 renal
# [15] = tested on: SF-268 CNS
# [16] = tested on: SF-295 CNS
# [17] = tested on: SF-539 CNS
# [18] = tested on: UACC-257 melanoma
# [19] = tested on: M14 melanoma
# [20] = tested on: NCI-H460 lung
SMILES,growth [1],growth [2],growth [3],growth [4],growth [5],growth [6],growth [7],growth [8],growth [9],growth [10],growth [11],growth [12],growth [13],growth [14],growth [15],growth [16],growth [17],growth [18],growth [19],growth [20]
O=C(Nc1cc(-c2cccnc2)nc(NCCCN2CCOCC2)n1)c1cc(Br)cc(C(F)(F)F)c1,80.9%,73.8%,58.2%,69.4%,34.6%,60.2%,67.9%,51.8%,1.11% (active),82.6%,8.84% (active),-7.83% (active),32.7%,52.8%,60.9%,-22.8% (active),66.5%,-27.1% (active),-72.1% (active),–
CCOc1ccc(S(=O)(=O)Nc2ccc3c(c2)N(S(=O)(=O)CC)CCC3)cc1,87.5%,87%,86.8%,69.9%,86.1%,68.4%,84.3%,96%,62.6%,89.6%,71.6%,100%,88.7%,86.2%,74.1%,59.2%,61.6%,85.4%,107%,–
O=c1cc(-c2ccccc2)oc2c(O)c(O)ccc12,57.6%,85.5%,79%,52.7%,7.46% (active),43.6%,55.5%,65%,90.7%,68.4%,63.9%,87.2%,71%,72.9%,67.6%,64.5%,53.1%,85.3%,58.8%,–
CCOC(=O)c1nn(C2CCCCO2)c2ccc(NC(=O)Cn3nnc4ccccc43)cc12 (stereo not drawn),102%,109%,96.9%,98.8%,111%,102%,102%,90.9%,120%,104%,91.3%,105%,96.4%,125%,101%,99.3%,100%,100%,102%,–
COc1ccc(C2NC(=O)C(C#N)c3c2sc2c(F)cccc32)cc1 (stereo not drawn),76.3%,60.3%,65.3%,46.4%,54.2%,20.1%,–,71%,91.6%,67.8%,14.1%,47.2%,71.2%,55.9%,62%,30.5%,39.5%,63.9%,33.3%,28.6%
O=C(CSc1nccc(Nc2ccc(S(=O)(=O)Nc3ccccn3)cc2)n1)c1ccc(Cl)cc1,80.3%,89%,104%,83.5%,92.8%,75.4%,105%,102%,110%,103%,86.6%,112%,85.8%,106%,95.1%,98.2%,95.3%,91.3%,107%,–
O=C(Nc1cccc2ccccc12)c1cc2ccccc2cc1O,8.03% (active),12.5%,-4.28% (active),12.5%,-22% (active),9.44% (active),11.3%,22.2%,112%,25.7%,14.7%,-12.3% (active),-22.1% (active),22.7%,23.8%,6.2% (active),17.7%,5.69% (active),32.2%,–
O=C(Nc1cccnc1)c1ccc2ccc3ccc(C(=O)Nc4cccnc4)nc3c2n1,23.1%,4.52% (active),10.5%,9.18% (active),23.9%,30.7%,22.1%,19.9%,13.2%,14.6%,17.1%,46.7%,25.2%,-50.4% (active),15.9%,5.39% (active),-6.56% (active),30.8%,15.5%,–
CCOC(=O)c1nc2c3ccccc3ccn2c1C(=O)OC,97.2%,97.2%,95.6%,95.5%,103%,90.6%,92.8%,93.8%,104%,104%,113%,100%,99.9%,93.8%,101%,106%,100%,102%,107%,–
CCN=C1C=CC(=C(c2ccc(N(CC)CC)cc2)c2ccc(N(CC)CC)cc2)c2ccccc21,-53.5% (active),-58.3% (active),-38.9% (active),–,-72.8% (active),-65.5% (active),-59.8% (active),-64.3% (active),-90.7% (active),-96.5% (active),-13.6% (active),-82.6% (active),-8.34% (active),-74.4% (active),-18.6% (active),-80.9% (active),-82.9% (active),-69.9% (active),-67% (active),-72% (active)
C[C@H]1[C@H](C)CC[C@]2(C(=O)N3CCN(C)CC3)CC[C@]3(C)C(=CC[C@@H]4[C@@]5(C)C/C(=C/c6ccco6)C(=O)C(C)(C)[C@@H]5CC[C@]43C)[C@H]12,32.5% [100 µM],37.4% [100 µM],51.6% [100 µM],35.8% [100 µM],56.9% [100 µM],4.91% [100 µM] (active),24.8% [100 µM],40.6% [100 µM],40.4% [100 µM],50.4% [100 µM],28.2% [100 µM],45.7% [100 µM],15.6% [100 µM],55.1% [100 µM],50.3% [100 µM],29.8% [100 µM],46.2% [100 µM],22.5% [100 µM],48.8% [100 µM],–
C#C[C@]1(O)CC[C@H]2[C@@H]3CC=C4c5nc(Nc6ccccc6[N+](=O)[O-])sc5CC[C@]4(C)[C@H]3CC[C@@]21C,86.5%,80.9%,72.9%,–,72.6%,73.4%,62.2%,5.63% (active),86.7%,55.3%,8.86% (active),51.7%,52.4%,-44% (active),52.8%,-46.1% (active),-31.5% (active),73%,-23.1% (active),55.7%
CC(C)OC(=O)Nc1cc(F)ccc1F,92.9%,90.9%,90.8%,101%,99.6%,99.8%,99.7%,103%,105%,110%,97.4%,92.7%,97%,106%,103%,97.5%,92.1%,96.9%,96.6%,–
c1ccc(-c2n[nH]c(-c3ccccn3)n2)nc1,102%,118%,121%,104%,94%,96.8%,105%,97%,143%,133%,104%,107%,116%,95.7%,140%,98.1%,106%,106%,111%,–
CC1(C(=O)O)CCC(N)(C(=O)O)C1(C)C (stereo not drawn),113%,108%,108%,–,89.4%,97.1%,–,109%,104%,118%,107%,113%,108%,126%,112%,97.3%,108%,121%,110%,117%
Oc1c(CNCCNCc2cc(Cl)cc(Cc3ccccc3)c2O)cc(Cl)cc1Cc1ccccc1,17.4%,9.76% (active),23.4%,–,45.1%,43.7%,13.9%,-3.97% (active),8.84% (active),24.2%,13.2%,8.23% (active),36.2%,17.6%,18.6%,0.247% (active),2.22% (active),16%,2.36% (active),8.13% (active)

# Reference: PubChem BioAssay (NCI)
